# Assay results: PMC7862700, “An all-to-all approach to the identification of sequence-specific readers for epigenetic DNA modifications on cytosine”
# Tests used:
# Test in all cases: DAPPL (digital affinity profiling via proximity ligation, sequencing); 10 mM Tris-HCl pH 7.5, 50 mM NaCl, 1 mM DTT, 4% glycerol, room temperature, 30 min; GST-TFs on glutathione beads, 16-mer random dsDNA library, 0.1% formaldehyde crosslink after washing; high values mean tight binding
# [1] = biological target: T1, FLI1 (Homo sapiens, UniProt Q01543 1-452); conditions: protein: recombinant; tags: N-terminal GST; dsDNA, one strand shown
# T1 sequence: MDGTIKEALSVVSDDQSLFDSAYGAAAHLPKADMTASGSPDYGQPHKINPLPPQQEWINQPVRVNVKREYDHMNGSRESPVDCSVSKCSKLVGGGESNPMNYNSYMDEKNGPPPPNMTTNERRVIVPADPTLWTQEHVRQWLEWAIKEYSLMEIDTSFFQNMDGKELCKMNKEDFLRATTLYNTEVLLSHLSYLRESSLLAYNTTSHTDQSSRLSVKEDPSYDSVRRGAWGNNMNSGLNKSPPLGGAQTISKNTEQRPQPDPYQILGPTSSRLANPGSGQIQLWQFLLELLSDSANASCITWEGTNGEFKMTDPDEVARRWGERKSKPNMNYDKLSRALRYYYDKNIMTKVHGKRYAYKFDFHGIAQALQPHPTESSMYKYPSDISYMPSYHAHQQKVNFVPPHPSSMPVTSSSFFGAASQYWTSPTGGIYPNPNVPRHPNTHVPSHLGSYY
# How it was run: (§1)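 Human transcription factors fused to GST were expressed in yeast, captured on glutathione beads, given DNA barcodes and pooled with a GST-only negative control. Pools were incubated with 200 nmole of a 16-mer random double-stranded DNA library in Tris/NaCl/DTT/glycerol buffer at room temperature for 30 min. They were then washed, crosslinked with 0.1% formaldehyde, proximity-ligated (BsaI/T4 ligase, 1 h, 37 °C), PCR-amplified and sequenced on an Illumina NextSeq500. Binding signal is each 6-mer's read frequency for a factor divided by its frequency for the GST control.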
# [2] = biological target: T2, ELK1 (Homo sapiens, UniProt P19419 1-428); conditions: protein: recombinant; tags: N-terminal GST; dsDNA, one strand shown
# T2 sequence: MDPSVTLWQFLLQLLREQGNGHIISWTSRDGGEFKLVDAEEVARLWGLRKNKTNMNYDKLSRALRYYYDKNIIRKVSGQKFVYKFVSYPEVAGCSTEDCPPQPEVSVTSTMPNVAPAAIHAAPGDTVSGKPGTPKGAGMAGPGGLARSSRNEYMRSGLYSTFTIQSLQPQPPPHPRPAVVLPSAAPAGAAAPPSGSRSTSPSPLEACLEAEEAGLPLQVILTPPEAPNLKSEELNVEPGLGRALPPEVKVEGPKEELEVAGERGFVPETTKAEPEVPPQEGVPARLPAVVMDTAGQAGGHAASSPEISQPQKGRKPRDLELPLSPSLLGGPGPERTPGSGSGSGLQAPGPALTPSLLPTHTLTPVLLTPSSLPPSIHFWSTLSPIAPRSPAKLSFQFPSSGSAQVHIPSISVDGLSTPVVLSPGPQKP
# How it was run: as §1
# [3] = biological target: T3, GABPA (Homo sapiens, UniProt Q06546 1-454); conditions: protein: recombinant; tags: N-terminal GST; dsDNA, one strand shown
# T3 sequence: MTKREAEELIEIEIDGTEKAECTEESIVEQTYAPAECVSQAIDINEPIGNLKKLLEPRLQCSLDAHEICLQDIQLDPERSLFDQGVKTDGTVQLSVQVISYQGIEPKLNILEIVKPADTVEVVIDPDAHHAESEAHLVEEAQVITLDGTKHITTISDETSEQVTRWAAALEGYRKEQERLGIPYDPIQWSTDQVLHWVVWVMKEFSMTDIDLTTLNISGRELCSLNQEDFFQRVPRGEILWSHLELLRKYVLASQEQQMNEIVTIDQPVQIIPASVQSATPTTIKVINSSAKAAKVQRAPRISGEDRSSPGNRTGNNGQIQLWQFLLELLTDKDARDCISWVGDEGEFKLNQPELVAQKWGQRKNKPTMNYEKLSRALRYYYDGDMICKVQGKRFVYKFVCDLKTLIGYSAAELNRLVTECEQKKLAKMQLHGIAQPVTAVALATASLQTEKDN
# How it was run: as §1
# [4] = biological target: T4, ERG (Homo sapiens, UniProt P11308 1-479); conditions: protein: recombinant; tags: N-terminal GST; dsDNA, one strand shown
# T4 sequence: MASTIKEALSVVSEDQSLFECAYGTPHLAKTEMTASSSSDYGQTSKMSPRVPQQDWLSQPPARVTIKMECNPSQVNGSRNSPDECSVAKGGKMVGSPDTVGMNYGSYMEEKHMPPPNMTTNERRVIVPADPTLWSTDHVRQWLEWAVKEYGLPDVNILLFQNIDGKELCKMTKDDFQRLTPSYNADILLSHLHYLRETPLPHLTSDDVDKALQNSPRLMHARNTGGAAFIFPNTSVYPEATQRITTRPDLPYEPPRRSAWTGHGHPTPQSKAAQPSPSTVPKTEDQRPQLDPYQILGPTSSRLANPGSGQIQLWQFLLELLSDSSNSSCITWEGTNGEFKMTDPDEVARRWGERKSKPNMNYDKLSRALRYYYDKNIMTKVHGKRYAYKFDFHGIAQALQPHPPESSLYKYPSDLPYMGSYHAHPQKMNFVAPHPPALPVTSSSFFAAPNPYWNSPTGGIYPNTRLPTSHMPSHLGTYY
# How it was run: as §1
# [5] = biological target: ELF1 (Homo sapiens, UniProt P32519 1-619); conditions: protein: recombinant; tags: N-terminal GST; dsDNA, one strand shown
# ELF1, sequence (P32519 whole entry): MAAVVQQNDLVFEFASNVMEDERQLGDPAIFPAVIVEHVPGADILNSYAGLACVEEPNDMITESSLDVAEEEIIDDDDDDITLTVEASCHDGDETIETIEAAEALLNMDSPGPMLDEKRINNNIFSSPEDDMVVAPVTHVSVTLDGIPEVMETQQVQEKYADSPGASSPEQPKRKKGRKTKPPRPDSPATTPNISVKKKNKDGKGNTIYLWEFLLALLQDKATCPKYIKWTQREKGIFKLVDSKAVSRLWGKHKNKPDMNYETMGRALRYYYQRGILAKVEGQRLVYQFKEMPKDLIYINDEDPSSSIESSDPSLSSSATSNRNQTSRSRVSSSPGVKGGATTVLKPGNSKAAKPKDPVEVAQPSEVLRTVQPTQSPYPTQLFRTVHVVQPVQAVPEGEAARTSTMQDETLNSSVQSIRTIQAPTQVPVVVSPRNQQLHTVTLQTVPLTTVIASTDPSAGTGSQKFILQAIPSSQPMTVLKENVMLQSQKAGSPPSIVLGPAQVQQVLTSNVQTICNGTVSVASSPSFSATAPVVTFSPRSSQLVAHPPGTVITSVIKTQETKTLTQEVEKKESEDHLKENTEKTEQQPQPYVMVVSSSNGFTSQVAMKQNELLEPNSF
# How it was run: as §1
# [6] = biological target: T5, EHF (Homo sapiens, UniProt Q9NZC4 1-300); conditions: protein: recombinant; tags: N-terminal GST; dsDNA, one strand shown
# T5 sequence: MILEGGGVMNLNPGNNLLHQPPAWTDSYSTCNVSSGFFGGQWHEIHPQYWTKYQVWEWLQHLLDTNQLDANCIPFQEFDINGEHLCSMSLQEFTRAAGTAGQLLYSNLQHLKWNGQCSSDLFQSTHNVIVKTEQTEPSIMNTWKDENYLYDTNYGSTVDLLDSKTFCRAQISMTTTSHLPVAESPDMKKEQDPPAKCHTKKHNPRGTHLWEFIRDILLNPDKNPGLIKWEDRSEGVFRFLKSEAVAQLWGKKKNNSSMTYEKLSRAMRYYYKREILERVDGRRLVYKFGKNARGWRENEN
# How it was run: as §1
# [7] = biological target: SPI1 (Homo sapiens, UniProt P17947 1-270); conditions: protein: recombinant; tags: N-terminal GST; dsDNA, one strand shown
# How it was run: as §1
# [8] = biological target: SPIB (Homo sapiens, UniProt Q01892 1-262); conditions: protein: recombinant; tags: N-terminal GST; dsDNA, one strand shown
# SPIB, sequence (Q01892 whole entry): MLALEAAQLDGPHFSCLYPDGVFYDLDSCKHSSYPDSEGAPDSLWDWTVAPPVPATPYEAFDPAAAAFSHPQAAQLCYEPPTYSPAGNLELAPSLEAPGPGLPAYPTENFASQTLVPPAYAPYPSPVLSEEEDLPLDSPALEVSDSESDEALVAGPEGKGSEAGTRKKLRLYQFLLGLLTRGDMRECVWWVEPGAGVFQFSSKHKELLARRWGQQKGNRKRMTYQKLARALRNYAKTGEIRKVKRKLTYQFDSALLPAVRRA
# How it was run: as §1
# [9] = biological target: T6, ELK3 (Homo sapiens, UniProt P41970 1-407); conditions: protein: recombinant; tags: N-terminal GST; dsDNA, one strand shown
# T6 sequence: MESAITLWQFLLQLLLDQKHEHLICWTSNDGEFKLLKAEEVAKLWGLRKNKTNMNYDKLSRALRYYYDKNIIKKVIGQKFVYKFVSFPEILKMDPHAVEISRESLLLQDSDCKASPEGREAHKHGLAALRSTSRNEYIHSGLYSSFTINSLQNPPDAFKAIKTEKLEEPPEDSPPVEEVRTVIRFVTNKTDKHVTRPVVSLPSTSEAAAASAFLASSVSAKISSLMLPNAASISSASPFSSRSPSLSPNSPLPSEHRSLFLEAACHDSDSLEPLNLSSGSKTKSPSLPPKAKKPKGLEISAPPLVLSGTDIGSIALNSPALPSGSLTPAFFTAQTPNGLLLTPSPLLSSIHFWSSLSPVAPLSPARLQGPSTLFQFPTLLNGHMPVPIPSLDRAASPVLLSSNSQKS
# How it was run: as §1
# [10] = biological target: T7, FEV (Homo sapiens, UniProt Q99581 1-238); conditions: protein: recombinant; tags: N-terminal GST; dsDNA, one strand shown
# T7 sequence: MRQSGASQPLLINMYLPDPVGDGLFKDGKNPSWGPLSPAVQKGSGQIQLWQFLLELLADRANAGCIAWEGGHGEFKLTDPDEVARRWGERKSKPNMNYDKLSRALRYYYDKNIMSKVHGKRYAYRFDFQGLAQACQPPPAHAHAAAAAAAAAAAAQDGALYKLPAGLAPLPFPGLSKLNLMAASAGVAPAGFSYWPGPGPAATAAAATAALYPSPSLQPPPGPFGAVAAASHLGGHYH
# How it was run: as §1
# [11] = biological target: ETV5 (Homo sapiens, UniProt P41161 1-510); conditions: protein: recombinant; tags: N-terminal GST; dsDNA, one strand shown
# ETV5, sequence (P41161 whole entry): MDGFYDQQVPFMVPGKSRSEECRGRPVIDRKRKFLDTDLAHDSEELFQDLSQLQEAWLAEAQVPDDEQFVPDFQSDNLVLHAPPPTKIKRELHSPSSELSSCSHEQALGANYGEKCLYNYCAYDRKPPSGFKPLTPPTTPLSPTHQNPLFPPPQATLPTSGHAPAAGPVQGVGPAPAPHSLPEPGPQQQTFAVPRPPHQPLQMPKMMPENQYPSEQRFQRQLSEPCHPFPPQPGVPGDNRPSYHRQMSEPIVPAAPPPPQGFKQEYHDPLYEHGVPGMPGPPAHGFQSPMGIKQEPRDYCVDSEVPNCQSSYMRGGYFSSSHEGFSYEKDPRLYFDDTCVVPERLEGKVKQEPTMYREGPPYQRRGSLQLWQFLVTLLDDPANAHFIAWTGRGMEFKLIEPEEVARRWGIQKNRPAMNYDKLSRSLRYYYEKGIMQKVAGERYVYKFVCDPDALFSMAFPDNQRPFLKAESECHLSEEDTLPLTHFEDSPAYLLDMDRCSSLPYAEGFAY
# How it was run: as §1
# [12] = biological target: HSF1 (Homo sapiens, UniProt Q00613 1-529); conditions: protein: recombinant; tags: N-terminal GST; chain copies: 3; dsDNA, one strand shown
# HSF1, sequence (Q00613 whole entry): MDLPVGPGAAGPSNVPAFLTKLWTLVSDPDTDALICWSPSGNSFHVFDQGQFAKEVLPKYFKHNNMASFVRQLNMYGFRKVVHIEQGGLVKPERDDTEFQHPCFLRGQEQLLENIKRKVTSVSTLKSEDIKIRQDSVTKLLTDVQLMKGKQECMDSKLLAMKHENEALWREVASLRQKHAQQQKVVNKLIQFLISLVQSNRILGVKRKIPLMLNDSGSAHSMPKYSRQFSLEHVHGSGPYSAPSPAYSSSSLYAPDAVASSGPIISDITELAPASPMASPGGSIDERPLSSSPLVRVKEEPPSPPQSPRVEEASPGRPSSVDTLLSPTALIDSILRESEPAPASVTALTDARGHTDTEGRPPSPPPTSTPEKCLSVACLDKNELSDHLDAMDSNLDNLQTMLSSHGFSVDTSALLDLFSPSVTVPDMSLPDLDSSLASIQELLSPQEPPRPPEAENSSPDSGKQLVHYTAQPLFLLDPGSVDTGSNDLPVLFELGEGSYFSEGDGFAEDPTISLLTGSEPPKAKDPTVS
# How it was run: as §1
# [13] = biological target: T8, SPIC (Homo sapiens, UniProt Q8N5J4 1-248); conditions: protein: recombinant; tags: N-terminal GST; dsDNA, one strand shown
# T8 sequence: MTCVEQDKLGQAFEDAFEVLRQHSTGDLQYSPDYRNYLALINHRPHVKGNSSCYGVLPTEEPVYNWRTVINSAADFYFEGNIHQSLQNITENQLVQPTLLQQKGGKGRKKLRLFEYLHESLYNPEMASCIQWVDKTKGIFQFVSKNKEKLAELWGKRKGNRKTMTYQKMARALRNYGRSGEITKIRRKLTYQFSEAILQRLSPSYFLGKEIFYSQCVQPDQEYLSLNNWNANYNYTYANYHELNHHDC
# How it was run: as §1
# [14] = biological target: ELF4 (Homo sapiens, UniProt Q99607 1-663); conditions: protein: recombinant; tags: N-terminal GST; dsDNA, one strand shown
# ELF4, sequence (Q99607 whole entry): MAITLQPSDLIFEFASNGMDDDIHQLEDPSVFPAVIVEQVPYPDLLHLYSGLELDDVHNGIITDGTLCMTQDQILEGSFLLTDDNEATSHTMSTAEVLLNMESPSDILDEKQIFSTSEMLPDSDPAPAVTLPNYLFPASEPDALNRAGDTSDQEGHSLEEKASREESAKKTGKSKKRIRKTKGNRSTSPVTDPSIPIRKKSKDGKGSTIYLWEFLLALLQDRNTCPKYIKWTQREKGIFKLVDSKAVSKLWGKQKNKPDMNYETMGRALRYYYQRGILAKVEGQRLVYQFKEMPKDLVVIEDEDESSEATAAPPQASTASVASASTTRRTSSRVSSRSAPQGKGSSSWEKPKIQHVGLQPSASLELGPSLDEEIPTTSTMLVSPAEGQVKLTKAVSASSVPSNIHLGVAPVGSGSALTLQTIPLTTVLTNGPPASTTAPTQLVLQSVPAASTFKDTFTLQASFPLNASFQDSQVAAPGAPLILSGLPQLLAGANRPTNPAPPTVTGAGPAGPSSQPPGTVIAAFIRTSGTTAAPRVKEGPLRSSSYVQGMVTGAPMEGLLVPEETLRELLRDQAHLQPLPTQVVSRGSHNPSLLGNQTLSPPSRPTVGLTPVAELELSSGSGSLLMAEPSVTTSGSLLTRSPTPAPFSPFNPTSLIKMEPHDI
# How it was run: as §1
# [15] = biological target: T9, ELK4 (Homo sapiens, UniProt P28324-2 1-405); conditions: protein: recombinant; tags: N-terminal GST; dsDNA, one strand shown
# T9 sequence: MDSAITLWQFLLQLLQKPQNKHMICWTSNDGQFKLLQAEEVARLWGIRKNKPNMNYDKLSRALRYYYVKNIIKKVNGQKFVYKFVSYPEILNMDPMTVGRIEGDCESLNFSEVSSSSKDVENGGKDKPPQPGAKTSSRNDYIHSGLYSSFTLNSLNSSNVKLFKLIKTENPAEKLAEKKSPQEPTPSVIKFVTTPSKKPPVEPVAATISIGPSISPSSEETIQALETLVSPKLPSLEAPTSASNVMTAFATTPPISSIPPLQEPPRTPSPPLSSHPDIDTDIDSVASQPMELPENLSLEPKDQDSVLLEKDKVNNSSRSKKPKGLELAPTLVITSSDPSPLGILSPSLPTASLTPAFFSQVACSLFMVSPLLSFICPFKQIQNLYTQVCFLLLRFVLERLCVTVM
# How it was run: as §1
# [16] = biological target: T10, ETV2 (Homo sapiens, UniProt O00321 1-342); conditions: protein: recombinant; tags: N-terminal GST; dsDNA, one strand shown
# T10 sequence: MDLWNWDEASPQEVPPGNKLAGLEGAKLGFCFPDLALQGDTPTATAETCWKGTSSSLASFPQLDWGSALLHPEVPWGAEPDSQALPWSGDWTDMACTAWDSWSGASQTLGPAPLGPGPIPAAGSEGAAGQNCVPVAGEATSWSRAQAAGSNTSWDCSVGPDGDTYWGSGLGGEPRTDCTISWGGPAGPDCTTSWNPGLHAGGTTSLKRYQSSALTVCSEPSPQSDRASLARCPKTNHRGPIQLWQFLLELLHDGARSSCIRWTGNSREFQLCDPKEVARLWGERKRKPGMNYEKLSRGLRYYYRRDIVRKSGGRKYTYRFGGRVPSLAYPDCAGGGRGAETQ
# How it was run: as §1
# [17] = biological target: T11, ELF3 (Homo sapiens, UniProt P78545 1-371); conditions: protein: recombinant; tags: N-terminal GST; dsDNA, one strand shown
# T11 sequence: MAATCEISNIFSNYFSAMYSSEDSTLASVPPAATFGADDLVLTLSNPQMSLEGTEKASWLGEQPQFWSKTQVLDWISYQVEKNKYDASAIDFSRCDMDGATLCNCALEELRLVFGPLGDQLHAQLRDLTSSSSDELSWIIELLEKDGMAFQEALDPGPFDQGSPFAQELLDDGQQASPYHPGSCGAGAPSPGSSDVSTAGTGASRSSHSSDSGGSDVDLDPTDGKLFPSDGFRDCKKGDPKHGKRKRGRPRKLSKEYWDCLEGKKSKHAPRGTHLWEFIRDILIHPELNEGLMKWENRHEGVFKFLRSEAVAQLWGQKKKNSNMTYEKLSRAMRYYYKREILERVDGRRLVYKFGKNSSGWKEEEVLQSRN
# How it was run: as §1
# [18] = biological target: CRX (Homo sapiens, UniProt O43186 1-299); conditions: protein: recombinant; tags: N-terminal GST; dsDNA, one strand shown
# CRX, sequence (O43186 whole entry): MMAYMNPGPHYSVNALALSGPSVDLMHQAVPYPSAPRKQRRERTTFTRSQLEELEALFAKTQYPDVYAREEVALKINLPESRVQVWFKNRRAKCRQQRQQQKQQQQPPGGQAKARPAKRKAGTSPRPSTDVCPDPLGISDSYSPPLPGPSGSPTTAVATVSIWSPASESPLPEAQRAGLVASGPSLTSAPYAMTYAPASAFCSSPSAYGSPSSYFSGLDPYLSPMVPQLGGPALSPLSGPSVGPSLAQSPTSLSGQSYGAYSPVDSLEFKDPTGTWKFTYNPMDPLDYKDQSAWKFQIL
# How it was run: as §1
# [19] = biological target: ETV1 (Homo sapiens, UniProt P50549 1-477); conditions: protein: recombinant; tags: N-terminal GST; dsDNA, one strand shown
# ETV1, sequence (P50549 whole entry): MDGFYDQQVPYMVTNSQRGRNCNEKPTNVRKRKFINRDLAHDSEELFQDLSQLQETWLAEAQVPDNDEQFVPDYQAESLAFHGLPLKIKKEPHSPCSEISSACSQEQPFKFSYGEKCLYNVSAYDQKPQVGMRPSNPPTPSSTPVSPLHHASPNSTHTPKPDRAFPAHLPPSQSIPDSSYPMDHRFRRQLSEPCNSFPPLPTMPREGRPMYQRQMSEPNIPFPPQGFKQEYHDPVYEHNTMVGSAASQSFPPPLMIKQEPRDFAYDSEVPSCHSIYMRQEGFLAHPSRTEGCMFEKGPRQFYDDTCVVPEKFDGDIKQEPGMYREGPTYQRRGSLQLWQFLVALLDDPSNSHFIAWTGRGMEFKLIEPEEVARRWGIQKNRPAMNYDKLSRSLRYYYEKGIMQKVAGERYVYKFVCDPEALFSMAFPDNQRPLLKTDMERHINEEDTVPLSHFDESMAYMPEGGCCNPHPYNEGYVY
# How it was run: as §1
sequence,measurement,setting,value
ATGTTC,binding signal,[1],"1.19 fold enrichment (6-mer frequency, TF over GST control)"
same,binding signal,[2],"1.28 fold enrichment (6-mer frequency, TF over GST control)"
same,binding signal,[3],"1.18 fold enrichment (6-mer frequency, TF over GST control)"
same,binding signal,[4],"1.21 fold enrichment (6-mer frequency, TF over GST control)"
same,binding signal,[5],"1.21 fold enrichment (6-mer frequency, TF over GST control)"
same,binding signal,[6],"1.34 fold enrichment (6-mer frequency, TF over GST control)"
same,binding signal,[7],"1.2 fold enrichment (6-mer frequency, TF over GST control)"
same,binding signal,[8],"1.22 fold enrichment (6-mer frequency, TF over GST control)"
same,binding signal,[9],"1.14 fold enrichment (6-mer frequency, TF over GST control)"
same,binding signal,[10],"1.15 fold enrichment (6-mer frequency, TF over GST control)"
same,binding signal,[11],"1.16 fold enrichment (6-mer frequency, TF over GST control)"
same,binding signal,[12],"2.33 fold enrichment (6-mer frequency, TF over GST control)"
same,binding signal,[13],"1.32 fold enrichment (6-mer frequency, TF over GST control)"
same,binding signal,[14],"1.22 fold enrichment (6-mer frequency, TF over GST control)"
same,binding signal,[15],"1.2 fold enrichment (6-mer frequency, TF over GST control)"
same,binding signal,[16],"1.14 fold enrichment (6-mer frequency, TF over GST control)"
same,binding signal,[17],"1.15 fold enrichment (6-mer frequency, TF over GST control)"
same,binding signal,[18],"1.22 fold enrichment (6-mer frequency, TF over GST control)"
same,binding signal,[19],"1.3 fold enrichment (6-mer frequency, TF over GST control)"
